SF1 inhibitor = inhibitors of human nuclear receptor SF-1 | inhibition, % at 10 µM | AID 525 | CHO-K1 Gal4-SF-1 LBD luciferase reporter | 65,000 compounds, 0.55% hits;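 active means inhibition above the mean inhibition of all tested compounds plus 3 SD, cut at about 48% in these data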
Target sequence (Q13285 whole entry, looked up, the tested form may be a part): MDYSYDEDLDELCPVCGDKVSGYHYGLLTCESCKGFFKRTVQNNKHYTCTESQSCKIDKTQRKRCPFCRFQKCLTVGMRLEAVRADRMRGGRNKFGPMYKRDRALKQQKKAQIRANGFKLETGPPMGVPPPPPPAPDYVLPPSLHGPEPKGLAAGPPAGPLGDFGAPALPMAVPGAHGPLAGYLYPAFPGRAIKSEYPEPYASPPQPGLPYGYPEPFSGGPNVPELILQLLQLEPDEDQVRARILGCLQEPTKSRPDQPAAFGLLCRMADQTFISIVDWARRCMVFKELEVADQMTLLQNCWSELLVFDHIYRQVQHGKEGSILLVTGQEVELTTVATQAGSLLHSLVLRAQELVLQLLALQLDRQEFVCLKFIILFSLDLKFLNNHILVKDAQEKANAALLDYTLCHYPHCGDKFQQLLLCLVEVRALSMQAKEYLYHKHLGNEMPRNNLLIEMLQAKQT
Each line names hits and unclear results; the compound was inactive in the other large screens. The full list was thinned out, with hits kept by preference.

CCCCOc1ccccc1NC(=O)Cn1c(-c2nonc2N)nc2ccccc21	SF1 inhibitor 67.3
COc1ccc(CCNc2oc(COc3ccccc3)nc2C#N)cc1	none
CN(C)CCCOC(=O)c1ccc(Br)cc1	none
CCCC(c1nnnn1CCOC)N1CCN(c2cccc(OC)c2)CC1 (configuration not stated)	none
Cc1ccc(S(=O)(=O)Nc2cccc3ncccc23)s1	SF1 inhibitor 91
COc1ccc(C(=O)NC(=O)Nc2cc(C)ccn2)cc1	SF1 inhibitor 88.8
Cc1cccc(NC(=O)c2cc3ccccc3o2)c1	none
CC(=O)Nc1ccc(-c2nc3c(C)cccc3[nH]2)cc1	none
O=S1(=O)C=C(Sc2nnc(-c3ccccc3)o2)c2ccccc21	SF1 inhibitor 66
O=C(Nc1ccc2c(c1)OCCO2)c1ccc(Br)o1	none
O=C(CCC1CCCC1)N1CCN(C2CCCC2)CC1	none
CCNc1nc2c(c(=O)n(C)c(=O)n2C)n1Cc1ccc(Cl)cc1	SF1 inhibitor 54
CNC(=O)Nc1ccccc1NC(=O)NC	none
COc1ccc(-c2ccc(-c3nnn(CC(C)=O)n3)cc2)cc1	none
NC(=O)c1ccsc1NC(=O)COc1ccccc1	none
CCOC(=O)N1CCN(CC(=O)Nc2cc(OCC)ccc2OCC)CC1	none
Cc1ccc(Nc2cc(C)nn2-c2nc(C)cc(=O)[nH]2)cc1	SF1 inhibitor 96
COC(=O)CCCC(=O)Nc1ccc(Cl)c(Cl)c1	none
O=C(CSc1nnnn1C1CC2CCC1C2)Nc1ccnc2ccccc12 (configuration not stated)	SF1 inhibitor 76
Cc1cc(C)nc(NC2=NCC(=O)N2c2ccc3c(c2)OCCO3)n1	none
CN(c1ccccc1C(=O)NCc1ccccn1)S(C)(=O)=O	none
Cc1ccsc1C(=O)OCC(=O)Nc1sccc1C(N)=O	none
CC1CN(c2nc(-c3ccccc3)nc3ccccc23)CC(C)O1 (configuration not stated)	none
CC(C)CCNC(=O)CN(CCN1CCOCC1)C(=O)Cn1nnc(-c2ccc(F)cc2)n1	none
COc1cc([C@@H]2c3cc4c(cc3[C@H](O)[C@H]3COC(=O)[C@H]23)OCO4)cc(OC)c1OC	SF1 inhibitor 78
COc1ccc(-c2cc(C(=O)O)c(C)o2)cc1OC	SF1 inhibitor 50.7
CC(C)CN(C(=O)c1ccc(=O)n(C)n1)c1nc2ccccc2s1	none
COc1ccccc1NC(=O)CSc1nnc(Cn2c(=O)sc3ccccc32)n1C	none
CC1=CC(=C2C(=O)c3ccccc3C2=O)C=C(C)O1	none
Cc1ccc2c(c1)c1ncnc(N3CCC4(CC3)OCCO4)c1n2C	none
COC(=O)c1cn(C(C)C(=O)NCc2ccco2)c2ccccc12 (configuration not stated)	none
CC(C)(C)c1ccc(OCc2nc(-c3ccccn3)no2)c(Br)c1	none
COc1ccc2[nH]c(=O)c(CN(C(=O)c3ccco3)C3CCCCC3)cc2c1	none
Cc1ccc2nc(-c3ccccc3)cn2c1	SF1 inhibitor 89.2
O=C(Nc1nccs1)c1ccc(CSc2nnnn2-c2ccccc2)cc1	none
Cc1cc(NC(=O)c2ccc3c(c2)OCO3)no1	none
O=C(Cc1ccc2cccnc2c1)c1ccc(O)cc1O	none
c1ccc(CCCc2nc(-c3ccccn3)no2)cc1	none
O=C(Nc1ccccc1NC(=O)NC1CCCCC1)NC1CCCCC1	SF1 inhibitor 84
Cc1sc2nc3n(c(=O)c2c1C)Cc1ccccc1-3	none
O=C(/C=C/Nc1ccc(F)c(Cl)c1)c1ccco1	none
Cc1cc2c(c(=O)n1CCCn1ccnc1)C(c1ccco1)C(C#N)=C(N)O2 (configuration not stated)	none
O=C(Nc1ccc2c(c1)OCO2)C1COc2ccccc2O1 (configuration not stated)	none
COc1ccc(CCC(=O)Nc2ccc(-c3noc(-c4ccc(OC)c(OC)c4)n3)cc2)cc1	none
CCSc1nnc(NC(=O)c2nn(C(C)C)c(=O)c3ccccc23)s1	none
O=C(Nc1ccc2c(c1)OCO2)c1cccs1	none
CCOC(=O)c1ncn2c1C(=O)OC2(C)C	none
Cc1ccc(N2C(=O)Nc3ccc(Br)cc3C2(O)C(=O)NCCCN(C)C)cc1C (configuration not stated)	none
COc1ccc(NC(=O)c2cc(-c3cccs3)on2)cc1OC	none
Nc1c(C(=O)Nc2ccc3c(c2)OCCO3)nnn1CCc1ccccc1	none
O=c1nc(N2CCOCC2)ccn1Cc1ccc(Br)cc1	none
Cc1ccc2nc3c(cc(C#N)c(=O)n3CC3CCCO3)c(=O)n2c1 (configuration not stated)	none
O=C(OCC(=O)N1CCCCCC1)c1cccs1	none
CCOCCCNc1ccc(-c2ccccc2)nn1	none
CCC1(CC)C(=O)N=C2c3ccccc3C(=O)N21	none
CCN1C(=O)N(CN2CCOCC2)C2C1N(CN1CCOCC1)C(=O)N2CC (configuration not stated)	none
CCc1nnc(NC(=O)CSc2nc(C)c3c(c2C#N)CCCC3)s1	none
CC(C)(C)c1ccc(-c2noc(CCC(N)=O)n2)cc1	SF1 inhibitor 87.4
Cc1ccc(OCc2nc(-c3ccccc3)no2)c(C)c1	none
Cc1c(-c2ccco2)[n+](=O)c2c(n1[O-])CCC2	none
c1ccc2sc(NC3=NCN(Cc4ccc5c(c4)OCO5)CN3)nc2c1	none
Nc1nc(Nc2cccc(F)c2)nc2ccccc12	none
Nc1cccc(-c2nc3ccc(N)cc3s2)c1	SF1 inhibitor 61
Cc1ccc(NC(=O)C2CCN(S(=O)(=O)c3cnc[nH]3)CC2)nc1	none
CCOC(=O)c1ccc(N2Cc3cc(C)c(C)cc3C2)cc1O	none
Cc1cnc(NC(=O)COc2ccccc2Cl)s1	SF1 inhibitor 60
COc1ccc(CN/C=C2\CCCCC2=O)cc1	none
COc1ccc2c(c1)CCc1c(C(=O)NC3CCCCC3)noc1-2	none
COc1ccc2c(c1OC)C(=O)N(c1cccc(C(F)(F)F)c1)C2	none
O=C(O)c1cccc(COc2ccccc2Cl)c1	SF1 inhibitor 93.6
Cn1c(-c2ccccc2)cc2c3no[n+]([O-])c3ccc21	SF1 inhibitor 73
c1ccc(N2CCN(c3ncnc4sc5c(c34)CCC5)CC2)cc1	none
Clc1ccc2nc(N3CCCCC3)sc2c1	none
CC(=O)N1CCc2cc3nc(C)cc(C)c3cc21	none
COCCCNC(=O)c1ccc(NS(C)(=O)=O)cc1	none
Cc1cc(C)nc(NCC(O)CNc2ccccc2Cl)n1 (configuration not stated)	none
Cn1c(-n2c(-c3ccco3)nc3ccccc3c2=O)nc2ccccc21	none
N=c1c2c3c(sc2nc2n1CCCCC2)CCCCC3	none
O=C(NC1CC1)c1ccc(-c2nc3ccccc3s2)s1	SF1 inhibitor 79
O=C(OCc1c(F)cccc1Cl)c1cnccn1	none
COc1ccc(-c2noc(CCCOc3ccccc3)n2)cc1OC	none
Cc1oc(-c2ccc3c(c2)OCCO3)cc1C(=O)O	SF1 inhibitor 80.7
CS(=O)(=O)N(CC(=O)NC1CCCC1)c1cccc(F)c1	none
CCOC(=O)c1[nH]c(C)c(C(=O)Nc2ccccc2F)c1C	none
COc1ccc(-c2nc(SC)n(C(=O)c3ccco3)n2)cc1	none
CN(C)C(=O)CCc1nc(-c2ccc(C(C)(C)C)cc2)no1	SF1 inhibitor 83.3
Cn1c(C(=O)NCc2ccccn2)cc2c(=O)n3ccccc3nc21	none
Cc1ccc(-n2nnc3c(SCC(=O)NCc4ccco4)ncnc32)cc1	none
